Test [1] has as its target human Ephrin type-B Receptor 2 (EphB2), EPHB2 (gene 2048) (UniProt P29323). Briefly: NVS_ENZ_hEphB2: NovaScreen (NVS) Enzymatic Assay for human Ephrin type-B Receptor 2 (EphB2) (AID 2283156). The procedure, abridged:
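Compounds were first tested in duplicate at 25 uM, with hits rerun singly in concentration series up to 50 uM. Enzyme activity on fluorescent substrate was read at 1 h by mobility-shift separation, scored as signal loss relative to DMSO.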

For test [2], the target named is human Esterase Plasma (ES), BCHE (gene 590) (UniProt P06276). Briefly: NVS_ENZ_hES: NovaScreen (NVS) Enzymatic Assay for human Esterase Plasma (ES) (AID 2283157). The procedure, abridged: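 Primary single-concentration screen at 25 uM in duplicate, then concentration-response to a 50 uM top dose. Human plasma esterase activity detected colorimetrically after 0.25 h incubation, with DMSO as baseline.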

In test [3] the target is human Ephrin type-A Receptor 2 (EphA2), EPHA2 (gene 1969) (UniProt P29317). As to the kind of experiment: NVS_ENZ_hEphA2: NovaScreen (NVS) Enzymatic Assay for human Ephrin type-A Receptor 2 (EphA2) (AID 2283155). The procedure, abridged:
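Enzyme activity of recombinant EphA2 read by fluorescence after mobility-shift separation, 1 h after dosing. Chemicals first tested at 25 uM (duplicate); those passing threshold run as concentration series, top 50 uM, single replicate, relative to DMSO.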

For test [4], the target named is human Fibroblast Growth Factor Receptor 1 (FGFR1), FGFR1 (gene 2260) (UniProt P11362). As to the kind of experiment: NVS_ENZ_hFGFR1: NovaScreen (NVS) Enzymatic Assay for human Fibroblast Growth Factor Receptor 1 (FGFR1) (AID 2283159).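 As to AC50: hits lower the signal so potencies describe inhibitors of the kinase.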 The procedure, abridged: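 Cell-free recombinant kinase with fluorescent substrate, product separated by electrophoretic mobility shift; read 1 hour after dosing, loss of signal relative to DMSO. Initial screen in duplicate at 25 uM, actives followed in concentration series.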

The target of test [5] is human FYN Proto-Oncogene, Src family Tyrosine Kinase (Fyn), FYN (gene 2534) (UniProt P06241). As to the kind of experiment: NVS_ENZ_hFyn: NovaScreen (NVS) Enzymatic Assay for human FYN Proto-Oncogene, Src family Tyrosine Kinase (Fyn) (AID 2283161). The procedure, abridged:
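Cell-free kinase activity read by fluorescence after mobility-shift separation of substrate and product, 1 h post-dose. Initial single concentration 25 uM in duplicate, then concentration-response follow-up; DMSO baseline.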

Test [6] addresses Histone deacetylase 3 (Homo sapiens) (UniProt O15379). As to the kind of experiment: NVS_ENZ_hHDAC3: NovaScreen (NVS) Enzymatic Assay for human Histone Deacetylase 3 (HDAC3) (AID 2283163). The procedure, abridged: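 Cell-free enzyme format: loss of fluorescent product after mobility-shift separation, 1 h incubation, recombinant human HDAC3. Single 25 uM duplicate screen first, then concentration series to a 50 uM top for hits; DMSO as baseline.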

For test [7], the target named is Glycogen synthase kinase-3 beta (Homo sapiens) (UniProt P49841). Briefly: NVS_ENZ_hGSK3b: NovaScreen (NVS) Enzymatic Assay for human Glycogen Synthase Kinase-3 beta (GSK3b) (AID 2283165). The procedure, abridged: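 Recombinant enzyme with specific fluorescent substrate, 1 h, product separated by electrophoretic mobility shift. Primary duplicate screen at 25 uM; actives (e.g. 30% inhibition) followed in singleton concentration-response to 50 uM. Signal loss fitted versus DMSO.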

The target in test [8] is human IkappaB Kinase alpha (IKKa), CHUK (gene 1147) (UniProt O15111). Briefly: NVS_ENZ_hIKKa: NovaScreen (NVS) Enzymatic Assay for human IkappaB Kinase alpha (IKKa) (AID 2283167). The procedure, abridged:
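Compounds first run in duplicate at 25 uM, those meeting threshold (e.g. 30% inhibition) retested to maximum 50 uM. Enzyme activity of recombinant IKKa measured by fluorescence with electrophoretic mobility shift separation, 1 hour post-dosing, DMSO baseline.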

The target of test [9] is human Insulin Receptor (InsR), INSR (gene 3643) (UniProt P06213). Briefly: NVS_ENZ_hInsR: NovaScreen (NVS) Enzymatic Assay for human Insulin Receptor (InsR) (AID 2283168). The procedure, abridged:
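Cell-free enzyme assay read 1 h post-dose by fluorescence after substrate/product mobility-shift separation. Duplicate 25 uM primary screen, then singleton concentration-response up to 50 uM for compounds passing threshold; loss of signal vs DMSO.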

The target in test [10] is human Mitogen-Activated Protein Kinase 1 (MAPK 1), MAPK1 (gene 5594) (UniProt P28482). Briefly: NVS_ENZ_hMAPK1: NovaScreen (NVS) Enzymatic Assay for human Mitogen-Activated Protein Kinase 1 (MAPK 1) (AID 2283175). The procedure, abridged: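 Cell-free recombinant human MAPK1 enzymatic assay, fluorescence/electrophoretic mobility shift read at 1 h; loss of signal vs DMSO. Primary screen in duplicate at 25 uM; actives (e.g. ≥30% inhibition) run as concentration-response up to 50 uM.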

Test [11] addresses Mitogen-activated protein kinase 3 (Homo sapiens) (UniProt P27361). Briefly: NVS_ENZ_hMAPK3: NovaScreen (NVS) Enzymatic Assay for human Mitogen-Activated Protein Kinase 3 (MAPK 3) (AID 2283177). The procedure, abridged:
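Chemicals were first tested in duplicate at 25 uM, with hits re-run as concentration series (max 50 uM). Recombinant enzyme activity, measured 1 h post-dose in a cell-free format, was read by fluorescence/mobility shift relative to DMSO.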

Test [12] deals with human MAP Kinase-Activated Protein Kinase 2 (MAPKAPK2), MAPKAPK2 (gene 9261) (UniProt P49137). Briefly: NVS_ENZ_hMAPKAPK2: NovaScreen (NVS) Enzymatic Assay for human MAP Kinase-Activated Protein Kinase 2 (MAPKAPK2) (AID 2283178). The procedure, abridged: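 Chemicals screened in duplicate at 25 uM, then to 50 uM top concentration in concentration-response, against recombinant human MAPKAPK2; substrate conversion read 1 hr post-dosing by fluorescence after electrophoretic mobility-shift separation, loss-of-signal relative to DMSO.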

In test [13] the target is human MET Proto-Oncogene, Receptor Tyrosine Kinase (MET), MET (gene 4233) (UniProt P08581). As to the kind of experiment: NVS_ENZ_hMet: NovaScreen (NVS) Enzymatic Assay for human MET Proto-Oncogene, Receptor Tyrosine Kinase (MET) (AID 2283180). The procedure, abridged: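 Hits from a 25 uM duplicate screen were retested in concentration series up to 50 uM. Enzyme activity was measured by fluorescence after electrophoretic separation of product from substrate, 1 h after compound addition, relative to DMSO.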

In test [14] the target is Collagenase 3 (Homo sapiens) (UniProt P45452). As to the kind of experiment: NVS_ENZ_hMMP13: NovaScreen (NVS) Enzymatic Assay for human Matrix Metalloproteinase-13 (MMP13) (AID 2283182). The procedure, abridged: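 Recombinant MMP13 cleaving fluorescent substrate, cell-free, measured 1 h after dosing. Primary duplicate screen at 25 uM; actives tested in concentration-response up to 50 uM; loss of signal relative to DMSO.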

The target in test [15] is human Matrix Metalloproteinase-7 (MMP7), MMP7 (gene 4316) (UniProt P09237). As to the kind of experiment: NVS_ENZ_hMMP7: NovaScreen (NVS) Enzymatic Assay for human Matrix Metalloproteinase-7 (MMP7) (AID 2283183). The procedure, abridged: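 Compounds first tested at 25 uM in duplicate, then at up to 50 uM in concentration series if active. Protease activity measured by fluorescence intensity 1 h after dosing, with fitting relative to DMSO.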

In test [16] the target is human Matrix Metalloproteinase-2 (MMP2), MMP2 (gene 4313) (UniProt P08253). Briefly: NVS_ENZ_hMMP2: NovaScreen (NVS) Enzymatic Assay for human Matrix Metalloproteinase-2 (MMP2) (AID 2283184). The procedure, abridged:
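Compounds first screened in duplicate at a single 25 uM, with actives followed up in concentration series. Recombinant human MMP2 cleaves a fluorogenic substrate; fluorescence taken at 1 h, inhibition fitted relative to DMSO.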

Test [17] deals with human Janus Kinase 2 (Jak2), JAK2 (gene 3717) (UniProt O60674). As to the kind of experiment: NVS_ENZ_hJak2: NovaScreen (NVS) Enzymatic Assay for human Janus Kinase 2 (Jak2) (AID 2283169). The procedure, abridged: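 Single-point duplicate screen at 25 uM, with hits run in concentration series to a 50 uM top dose. Substrate-product separation by mobility shift with fluorescence detection, 1 h post-dosing; DMSO baseline.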

In test [18] the target is human Matrix Metalloproteinase-1 (MMP1), MMP1 (gene 4312) (UniProt P03956). Briefly: NVS_ENZ_hMMP1: NovaScreen (NVS) Enzymatic Assay for human Matrix Metalloproteinase-1 (MMP1) (AID 2283181). The procedure, abridged:
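Cell-free fluorescent substrate assay of human MMP1, read after 1 h. A single 25 uM duplicate screen was followed by concentration series to a maximum of 50 uM for actives meeting threshold; inhibition analysed against DMSO baseline.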

Values joined by “and” are separate entries in the source; they are usually repeats but may differ in a detail not shown here. Identical values can stand only once. Results filed as inconclusive are left out. The source holds several records for some structures; these can differ, active in one and inactive in another. Active and inactive are the calls of the source. The calls were made as follows: active = hit-call score of the fitted dose curve at least 0.9, where 1 is the maximum; inconclusive = response in the unintended direction; inactive = score below 0.9.

human Matrix Metalloproteinase-7 (MMP7), MMP7 (gene 4316), sequence (P09237 whole entry, looked up): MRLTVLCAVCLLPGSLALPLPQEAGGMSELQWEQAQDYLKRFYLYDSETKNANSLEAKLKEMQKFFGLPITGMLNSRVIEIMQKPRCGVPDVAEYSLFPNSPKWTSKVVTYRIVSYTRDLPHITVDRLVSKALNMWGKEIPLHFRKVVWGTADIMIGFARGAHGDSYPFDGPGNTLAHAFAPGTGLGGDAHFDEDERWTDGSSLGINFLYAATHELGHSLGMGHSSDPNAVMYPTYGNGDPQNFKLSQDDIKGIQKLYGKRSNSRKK
Mitogen-activated protein kinase 3 (Homo sapiens), sequence (P27361 whole entry, looked up): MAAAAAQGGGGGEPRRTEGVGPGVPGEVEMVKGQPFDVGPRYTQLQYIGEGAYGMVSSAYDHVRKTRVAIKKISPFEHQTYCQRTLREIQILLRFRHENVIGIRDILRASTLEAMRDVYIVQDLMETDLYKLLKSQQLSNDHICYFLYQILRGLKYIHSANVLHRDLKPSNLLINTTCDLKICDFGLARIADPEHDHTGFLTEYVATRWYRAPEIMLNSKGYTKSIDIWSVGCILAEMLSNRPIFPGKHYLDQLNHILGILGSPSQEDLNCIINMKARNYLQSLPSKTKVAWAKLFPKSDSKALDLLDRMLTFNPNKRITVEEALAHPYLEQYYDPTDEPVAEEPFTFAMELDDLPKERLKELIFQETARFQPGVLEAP
human Ephrin type-A Receptor 2 (EphA2), EPHA2 (gene 1969), sequence (P29317 whole entry, looked up): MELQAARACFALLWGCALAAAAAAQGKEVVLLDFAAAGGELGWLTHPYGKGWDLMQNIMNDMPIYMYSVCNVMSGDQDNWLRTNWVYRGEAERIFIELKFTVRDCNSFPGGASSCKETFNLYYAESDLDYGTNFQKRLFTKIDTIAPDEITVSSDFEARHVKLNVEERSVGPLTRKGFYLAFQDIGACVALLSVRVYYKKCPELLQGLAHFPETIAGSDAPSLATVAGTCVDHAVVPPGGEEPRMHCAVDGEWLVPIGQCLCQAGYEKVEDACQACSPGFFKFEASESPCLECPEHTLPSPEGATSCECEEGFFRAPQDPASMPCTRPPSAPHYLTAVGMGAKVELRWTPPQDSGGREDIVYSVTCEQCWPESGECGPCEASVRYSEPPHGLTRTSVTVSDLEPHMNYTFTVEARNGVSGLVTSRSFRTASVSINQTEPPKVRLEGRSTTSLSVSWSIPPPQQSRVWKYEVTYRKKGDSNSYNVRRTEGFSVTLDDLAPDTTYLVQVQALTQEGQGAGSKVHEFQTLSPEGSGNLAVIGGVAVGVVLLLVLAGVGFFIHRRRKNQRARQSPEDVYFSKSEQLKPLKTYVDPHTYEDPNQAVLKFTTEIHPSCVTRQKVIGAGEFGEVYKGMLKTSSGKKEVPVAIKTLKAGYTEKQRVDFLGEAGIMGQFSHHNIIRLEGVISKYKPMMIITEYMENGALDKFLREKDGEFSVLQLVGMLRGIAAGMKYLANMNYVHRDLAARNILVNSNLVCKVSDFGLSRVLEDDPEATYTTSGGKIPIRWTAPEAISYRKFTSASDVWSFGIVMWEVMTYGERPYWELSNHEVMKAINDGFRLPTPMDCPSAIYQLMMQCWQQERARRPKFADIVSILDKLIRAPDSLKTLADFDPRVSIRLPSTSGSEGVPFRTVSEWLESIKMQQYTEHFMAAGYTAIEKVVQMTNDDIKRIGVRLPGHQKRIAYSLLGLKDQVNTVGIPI
human Fibroblast Growth Factor Receptor 1 (FGFR1), FGFR1 (gene 2260), sequence (P11362 whole entry, looked up): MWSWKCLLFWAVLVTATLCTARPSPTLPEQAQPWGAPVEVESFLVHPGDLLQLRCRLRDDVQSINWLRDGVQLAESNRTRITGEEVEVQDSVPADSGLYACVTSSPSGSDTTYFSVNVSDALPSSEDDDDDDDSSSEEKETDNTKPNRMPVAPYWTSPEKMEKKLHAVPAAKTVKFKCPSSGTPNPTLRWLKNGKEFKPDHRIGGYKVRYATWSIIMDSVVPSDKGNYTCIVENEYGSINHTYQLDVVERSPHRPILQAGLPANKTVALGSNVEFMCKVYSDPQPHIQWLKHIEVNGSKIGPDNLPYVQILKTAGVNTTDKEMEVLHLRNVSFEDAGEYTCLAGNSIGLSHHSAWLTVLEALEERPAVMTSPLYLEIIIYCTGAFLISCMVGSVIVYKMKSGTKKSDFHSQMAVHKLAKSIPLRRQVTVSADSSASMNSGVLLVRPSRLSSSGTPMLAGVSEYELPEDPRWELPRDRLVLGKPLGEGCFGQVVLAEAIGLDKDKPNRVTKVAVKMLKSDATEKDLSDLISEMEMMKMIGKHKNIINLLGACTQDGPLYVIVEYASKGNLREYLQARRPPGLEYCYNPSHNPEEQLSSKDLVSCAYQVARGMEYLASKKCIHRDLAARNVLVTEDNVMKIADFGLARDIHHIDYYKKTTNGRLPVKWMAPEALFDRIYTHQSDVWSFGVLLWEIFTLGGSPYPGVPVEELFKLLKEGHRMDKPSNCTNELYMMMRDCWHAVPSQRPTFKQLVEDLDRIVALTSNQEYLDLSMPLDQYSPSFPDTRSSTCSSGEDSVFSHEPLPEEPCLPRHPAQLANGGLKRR
human Matrix Metalloproteinase-2 (MMP2), MMP2 (gene 4313), sequence (P08253 whole entry, looked up): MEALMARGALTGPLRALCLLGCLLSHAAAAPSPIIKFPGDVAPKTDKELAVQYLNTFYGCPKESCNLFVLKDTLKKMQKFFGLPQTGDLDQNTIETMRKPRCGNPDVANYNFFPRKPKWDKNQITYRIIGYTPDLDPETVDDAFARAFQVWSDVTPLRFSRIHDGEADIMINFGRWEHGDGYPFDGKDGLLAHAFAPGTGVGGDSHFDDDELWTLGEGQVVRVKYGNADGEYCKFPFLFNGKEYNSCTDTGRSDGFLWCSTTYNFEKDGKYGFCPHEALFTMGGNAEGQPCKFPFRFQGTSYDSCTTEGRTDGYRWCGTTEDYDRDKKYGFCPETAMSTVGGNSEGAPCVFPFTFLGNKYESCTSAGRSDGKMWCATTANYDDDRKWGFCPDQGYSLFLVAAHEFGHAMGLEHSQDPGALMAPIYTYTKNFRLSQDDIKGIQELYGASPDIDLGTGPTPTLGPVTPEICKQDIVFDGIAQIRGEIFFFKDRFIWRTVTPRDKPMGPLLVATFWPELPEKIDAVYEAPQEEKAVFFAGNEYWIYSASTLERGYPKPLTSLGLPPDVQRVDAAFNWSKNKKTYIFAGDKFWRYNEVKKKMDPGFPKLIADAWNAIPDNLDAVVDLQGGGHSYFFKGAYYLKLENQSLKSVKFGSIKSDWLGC
human Matrix Metalloproteinase-1 (MMP1), MMP1 (gene 4312), sequence (P03956 whole entry, looked up): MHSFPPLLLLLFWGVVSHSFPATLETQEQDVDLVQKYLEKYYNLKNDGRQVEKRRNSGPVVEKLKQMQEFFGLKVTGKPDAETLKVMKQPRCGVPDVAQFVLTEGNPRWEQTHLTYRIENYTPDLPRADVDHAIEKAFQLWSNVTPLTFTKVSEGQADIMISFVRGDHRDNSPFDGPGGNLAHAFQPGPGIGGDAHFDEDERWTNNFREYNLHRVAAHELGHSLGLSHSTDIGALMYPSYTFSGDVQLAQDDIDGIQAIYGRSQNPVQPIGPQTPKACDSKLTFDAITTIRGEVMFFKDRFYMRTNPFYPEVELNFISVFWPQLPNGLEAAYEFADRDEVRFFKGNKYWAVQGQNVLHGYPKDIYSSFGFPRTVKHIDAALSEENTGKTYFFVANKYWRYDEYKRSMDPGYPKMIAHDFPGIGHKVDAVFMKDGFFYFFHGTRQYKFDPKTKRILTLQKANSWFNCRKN
Glycogen synthase kinase-3 beta (Homo sapiens), sequence (P49841 whole entry, looked up): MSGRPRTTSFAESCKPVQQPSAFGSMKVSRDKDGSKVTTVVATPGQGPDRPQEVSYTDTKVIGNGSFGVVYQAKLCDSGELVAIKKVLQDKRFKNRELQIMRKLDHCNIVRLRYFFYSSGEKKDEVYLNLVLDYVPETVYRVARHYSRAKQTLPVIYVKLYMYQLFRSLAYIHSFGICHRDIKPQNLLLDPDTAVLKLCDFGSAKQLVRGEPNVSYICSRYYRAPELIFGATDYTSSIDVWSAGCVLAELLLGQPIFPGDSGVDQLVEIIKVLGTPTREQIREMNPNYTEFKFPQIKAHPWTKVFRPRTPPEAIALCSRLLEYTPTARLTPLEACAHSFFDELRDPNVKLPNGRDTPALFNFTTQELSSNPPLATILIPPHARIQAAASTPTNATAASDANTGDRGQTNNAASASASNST
human Mitogen-Activated Protein Kinase 1 (MAPK 1), MAPK1 (gene 5594), sequence (P28482 whole entry, looked up): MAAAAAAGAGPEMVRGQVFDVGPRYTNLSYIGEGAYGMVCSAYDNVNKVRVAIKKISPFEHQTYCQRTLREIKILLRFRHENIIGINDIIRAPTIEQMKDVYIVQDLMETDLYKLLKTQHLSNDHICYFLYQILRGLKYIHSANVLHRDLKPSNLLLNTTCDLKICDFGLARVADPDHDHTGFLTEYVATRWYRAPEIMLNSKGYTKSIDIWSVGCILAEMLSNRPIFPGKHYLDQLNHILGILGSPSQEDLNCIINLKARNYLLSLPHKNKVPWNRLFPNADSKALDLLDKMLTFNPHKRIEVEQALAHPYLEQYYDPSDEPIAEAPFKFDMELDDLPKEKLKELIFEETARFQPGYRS
human MAP Kinase-Activated Protein Kinase 2 (MAPKAPK2), MAPKAPK2 (gene 9261), sequence (P49137 whole entry, looked up): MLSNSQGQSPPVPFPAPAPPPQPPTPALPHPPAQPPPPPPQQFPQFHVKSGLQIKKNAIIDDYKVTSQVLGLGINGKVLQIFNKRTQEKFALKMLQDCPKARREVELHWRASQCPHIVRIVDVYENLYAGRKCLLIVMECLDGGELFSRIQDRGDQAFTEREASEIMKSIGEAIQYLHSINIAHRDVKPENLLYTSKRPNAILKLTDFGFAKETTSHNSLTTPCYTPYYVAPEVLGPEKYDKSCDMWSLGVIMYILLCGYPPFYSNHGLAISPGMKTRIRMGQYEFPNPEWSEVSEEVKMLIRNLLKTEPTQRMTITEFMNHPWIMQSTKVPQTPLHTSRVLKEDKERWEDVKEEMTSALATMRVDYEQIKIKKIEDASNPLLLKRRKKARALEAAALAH

As for `CCOCN(C(=O)CCl)c1c(C)cccc1CC`, the molecule was classed as inactive in test [1].

As for `CC(C)OC(=O)Nc1cccc(Cl)c1`, the molecule was classed as inactive in test [2].

As to `O=S(=O)(O)C(F)(F)C(F)(F)C(F)(F)C(F)(F)C(F)(F)C(F)(F)C(F)(F)C(F)(F)F`, the AC50 was 15.8 µM (active) in test [3]; 39.7 µM (active) and 24.3 µM (active) in [4]; 47 µM (active) in test [5]; 17.4 µM (active) and 10.3 µM (active) in test [6]; 39.3 µM (active) in test [7]; 27.2 µM (active) and 25.9 µM (active) in test [8]. Besides, the AC50 in [9] was 11.7 µM (active); in [10] it was 34.9 µM (active) and 41 µM (active); in test [11], 32.7 µM (active); in [13] it was 36.1 µM (active) and 40.4 µM (active); in test [14], 7.53 µM (active) and 43 µM (active); in test [15] it was 1.73 µM (active). The outcome in test [12] and in test [16] was inactive.

With `CC1(C)C(C=C(Cl)Cl)C1C(=O)OC(C#N)c1ccc(F)c(Oc2ccccc2)c1` (stereo not drawn), the molecule was called inactive in test [3].

For `O=C(NC(=O)c1c(F)cccc1F)Nc1ccc(OC(F)(F)C(F)OC(F)(F)F)c(Cl)c1` (stereo not drawn), the molecule was called inactive in [6].

Turning to `COC(=O)c1ccccc1S(=O)(=O)NC(=O)N(C)c1nc(C)nc(OC)n1`, the outcome in test [5], in [10] and in test [11] was inactive. Also, in test [12], the AC50 was 9.14 µM (active).

For the molecule `CC[C@H](C)[C@H]1O[C@]2(C=C[C@@H]1C)C[C@@H]1C[C@@H](C/C=C(\C)[C@@H](O[C@H]3C[C@H](OC)[C@@H](O[C@H]4C[C@H](OC)[C@@H](O)[C@H](C)O4)[C@H](C)O3)[C@@H](C)/C=C/C=C3\CO[C@@H]4[C@H](O)C(C)=C[C@@H](C(=O)O1)[C@]34O)O2` (tested in a mixture with another compound), the molecule was called inactive in [4]. The AC50 is 13.8 µM (active) in test [17] and 25 µM (active) in test [14].

With `CC(C)(C)C(O)/C(=C\c1ccc(Cl)cc1Cl)n1cncn1` (stereo not drawn), the molecule was classed as inactive in [10].

For `CCCN(CCOc1c(Cl)cc(Cl)cc1Cl)C(=O)n1ccnc1`, in [18], the AC50 was 13 µM (active).

Consider `N#Cc1c(Cl)c(Cl)c(Cl)c(C#N)c1Cl`, for which the AC50 in test [7] is 25 µM (active). For the same molecule, the call in [11] and in test [15] was inactive.

For the molecule `Oc1ccc(Cl)cc1Cc1ccccc1`, the outcome in test [3], in [1], in test [2], in test [7], in [12] and in test [18] was inactive. Moreover, the values for the half-maximal activity concentration (AC50) in [18] and in test [15] were 6.03 µM (active) and 6.41 µM (active), respectively.

A word on the AC50: it is the concentration giving half of the maximal activity seen.
